{"source": "the supplement of paper PMC11417369", "note": "The full ranking holds about 25,000 sequences; the median of “ln(normalized median fluorescence intensity)” is about 6.7, and the highest 2% start at about 10. The full list was thinned out, with the highest values kept by preference."}
{"tested_on": "PfHDP1 homeodomain (GST-tagged)", "test": "gcPBM binding intensity (ln(normalized median fluorescence intensity)); higher = stronger DNA binding", "method_in_brief": "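Binding intensity is the highest Masliner-normalised natural-log median intensity over replicate spots in either probe orientation. To obtain it, GST-tagged P. falciparum DNA-binding domains made in E. coli were incubated for 1 h on an Agilent 4 × 180k array of primer-extended double-stranded 36-bp intergenic genomic probes plus negative controls. Detection used Alexa488 anti-GST antibody with scanning at 488 nm.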"}
{"sequence": "TCAATAAATATACATACATGCATACATACATACATA [TGCATGCA_site197]", "gcPBM binding intensity (ln)": 6.53}
{"sequence": "TATTCTAATTTTTAAACACACAAATATAAATAAGTA [CACACA_site3149]", "gcPBM binding intensity (ln)": 6.35}
{"sequence": "AACTATATCATTTATTTTATTTTTTAAATACATTTA [CACACA_negctrl_site183]", "gcPBM binding intensity (ln)": 6.19}
{"sequence": "AGAGTACAAGTAAATACACACATATAGATGAAAATA [CACACA_site6635]", "gcPBM binding intensity (ln)": 6.88}
{"sequence": "ATTGTGCACTTATATGCACACATTTTAGTTTTTTTT [CACACA_site2028]", "gcPBM binding intensity (ln)": 11.5}
{"sequence": "ACATATAAATGATATGTACACACATTTATATATATA [CACACA_site9152]", "gcPBM binding intensity (ln)": 7.4}
{"sequence": "TTTATTTATATTTATACACACAAACATAATACTACT [CACACA_site7039]", "gcPBM binding intensity (ln)": 6.82}
{"sequence": "AAATAATATGTAATCAAATTCACCAAACGAAAAAAA [TGCATGCA_negctrl_site33]", "gcPBM binding intensity (ln)": 6.59}
{"sequence": "TGAACTCATAGGAAAACACACATATGTGCAATATAT [CACACA_site6231]", "gcPBM binding intensity (ln)": 11.3}
{"sequence": "TATATATTTATTAAATGTACATAACAAAAATGGTAT [XGTACX_site3577]", "gcPBM binding intensity (ln)": 7.05}
{"sequence": "ACTAGACAAAATATAATGCACACTATTATTTTTATT [CACACA_site2726]", "gcPBM binding intensity (ln)": 10.6}
{"sequence": "ATATATATATATATAGTGCATAAAATAAGTTTCTAA", "gcPBM binding intensity (ln)": 9.54}
{"sequence": "CACGCGCCCGGACACACACACACACCCATATATATA [CACACA_site5251]", "gcPBM binding intensity (ln)": 6.84}
{"sequence": "ATATTTAAATAATATTCACACACAAAATTATATTTT [CACACA_site7955]", "gcPBM binding intensity (ln)": 6.44}
{"sequence": "AATATATATATATGTGCACACATATATAATATGTAT [CACACA_site716]", "gcPBM binding intensity (ln)": 9.79}
{"sequence": "CAATATATTATATGGGTGCAAACCACATATAAATAA", "gcPBM binding intensity (ln)": 8.55}
{"sequence": "TATTATATATCAAAATGTACATTAATTTGAGTAATT [XGTACX_site5434]", "gcPBM binding intensity (ln)": 6.37}
{"sequence": "AATGAGAAGGACTGCACACTAAAATGGAAGGAGAAA [CACACA_site1575]", "gcPBM binding intensity (ln)": 6.97}
{"sequence": "GTACACATATAATATACACACAACAAATATGCACAT [CACACA_site1010]", "gcPBM binding intensity (ln)": 10.6}
{"sequence": "AAAAATAAAAGGTGTGCACACAAAAATATATATATA [CACACA_site8507]", "gcPBM binding intensity (ln)": 10.7}
{"sequence": "TTACAACATGAAAATGTGCACATATATATATATATA", "gcPBM binding intensity (ln)": 10.8}
{"sequence": "TATATATATAATATTGCACACAAAATTAAAAGTAAA [CACACA_site7889]", "gcPBM binding intensity (ln)": 9.61}
{"sequence": "TTAATAATAAAAAGGAGTACACTAATATACTATAAA [XGTACX_site2346]", "gcPBM binding intensity (ln)": 6.35}
{"sequence": "ATTAAATGTATGACTTGTACATAAAATAAAAAAAAA [XGTACX_site6555]", "gcPBM binding intensity (ln)": 6.56}
{"sequence": "ATATAAATACGGTGTGCACACACATAATATATATAT [CACACA_site2271]", "gcPBM binding intensity (ln)": 11.1}
{"sequence": "ATATTTATAAATTGCACACAAATAATAACATTATAT [CACACA_site5322]", "gcPBM binding intensity (ln)": 10.6}
{"sequence": "CGTATTATTTTATAAACACACAAGGGGGCATGTATA [CACACA_site6489]", "gcPBM binding intensity (ln)": 7.82}
{"sequence": "TTTTTCTTTATTAGCACACATAATATTATATATGTG [CACACA_site2629]", "gcPBM binding intensity (ln)": 7.1}
{"sequence": "AAGTTTATTATATATAAATTATTATATATATATATA [CACACA_negctrl_site189]", "gcPBM binding intensity (ln)": 9.02}
{"sequence": "ACAAGATAATAGAGAAGTACTAATAAACATACACAA [XGTACX_site6617]", "gcPBM binding intensity (ln)": 6.9}
{"sequence": "ATTTAAGATTTAATCACACACATATATATTATATAC [CACACA_site2907]", "gcPBM binding intensity (ln)": 6.55}
{"sequence": "ATATTCTTCTAAAGGCGTACATCTACATTTATGAAA [XGTACX_site2145]", "gcPBM binding intensity (ln)": 6.28}
{"sequence": "TTATAATTTTAATGTGCACACAATTAAAATATTATA [CACACA_site5172]", "gcPBM binding intensity (ln)": 10.2}
{"sequence": "GCTAAAAGTATATGCACACACATATATATGCACATA [CACACA_site1635]", "gcPBM binding intensity (ln)": 11}
{"sequence": "ATATGTACGCAAGGTGCACACTGGTGCATTAAAAAA [CACACA_site1801]", "gcPBM binding intensity (ln)": 11.5}
{"sequence": "ATTTGATAGACACATGCACACATGCAATACTTTATT [CACACA_site5633]", "gcPBM binding intensity (ln)": 9.05}
{"sequence": "CCATTTGATAATAATGCACACCACATATATTTATAT [CACACA_site9002]", "gcPBM binding intensity (ln)": 10.1}
{"sequence": "TTTATTATATGCACACGTACATATAATATATATATA [XGTACX_site4108]", "gcPBM binding intensity (ln)": 10.8}
{"sequence": "TCCTTAAAATATATCACACATTTCGTTCATTTATAA [CACACA_site4346]", "gcPBM binding intensity (ln)": 6.65}
{"sequence": "TAACTTCAAAAATCTTGTACATAAATATATAAAACA [XGTACX_site8574]", "gcPBM binding intensity (ln)": 6.29}
{"sequence": "TAAGATATAAAAAATGTGCACATTAAAGTATTAATT", "gcPBM binding intensity (ln)": 10.5}
{"sequence": "GAGTGAAATATGCAAACACACACGAGAAAAATGTAT [CACACA_site3196]", "gcPBM binding intensity (ln)": 7.15}
{"sequence": "ATGAGTGCACAAATATATATATATATATATATATAT [CACACA_negctrl_site404]", "gcPBM binding intensity (ln)": 10.7}
{"sequence": "ACATGTTTTATGTGCACACAAAGTTGTTATGAGGTT [CACACA_site4031]", "gcPBM binding intensity (ln)": 10.7}
{"sequence": "AATGTATATTATTGCACACATATATAAAATTATGCT [CACACA_site1096]", "gcPBM binding intensity (ln)": 10.5}
{"sequence": "TAAATATGCTCACAGATGCACTAACACATTTTTATA [GTGCAC_site9997]", "gcPBM binding intensity (ln)": 10.4}
{"sequence": "TTTTCTCTAAAAAGGTGTACAACTAATAATGCACTG [XGTACX_site6074]", "gcPBM binding intensity (ln)": 10.6}
{"sequence": "GAAATTAAAAAATTTATGCACACTTTAAAAAAAAAA [CACACA_site3769]", "gcPBM binding intensity (ln)": 9.28}
{"sequence": "ATTTTTATATAATGAACACACATATTATATCATTTA [CACACA_site1572]", "gcPBM binding intensity (ln)": 6.51}
{"sequence": "TTATATTTTACAAATGCACACATAATTTTTTTTTTT [CACACA_site8890]", "gcPBM binding intensity (ln)": 9.76}
{"sequence": "TATATATAAGCGTGTACACATTCTGAGTGTTGTATA [CACACA_site4502]", "gcPBM binding intensity (ln)": 7.02}
{"sequence": "AAAAAAAAAAAATGCACACATATATTTCCATATACA [CACACA_site1471]", "gcPBM binding intensity (ln)": 9.96}
{"sequence": "ATTTATATTATAATATGTACACAAAAAAAATTAGGA [XGTACX_site565]", "gcPBM binding intensity (ln)": 6.91}
{"sequence": "TTATGTTATATAAAAAGTACAAATTTTTTTTAATTA [XGTACX_site3435]", "gcPBM binding intensity (ln)": 5.94}
{"sequence": "TAATATATTATAAACACATGCACATTAATAATAACT [TGCATGCA_site708]", "gcPBM binding intensity (ln)": 8.38}
{"sequence": "TTTATTTTTGAAGTTGCACACACAAAAATAAAAAGT [CACACA_site8030]", "gcPBM binding intensity (ln)": 8.92}
{"sequence": "ATATATATATATATATGTACTTATTTATCGTATTAT [XGTACX_site3520]", "gcPBM binding intensity (ln)": 9.59}
{"sequence": "TCATATATCCTTATCACACATATAATAAATTCCCTT [CACACA_site4457]", "gcPBM binding intensity (ln)": 6.59}
{"sequence": "TACGTAAATTCTAATACACACTATAGGATATTCTGC [CACACA_site7248]", "gcPBM binding intensity (ln)": 6.41}
